Laboratory results as given in the supplement of paper PMC8387472.

Experiments:
Conditions in all cases: mESC; 2uM; 72 h treatment, harvest day 5
[1] = compound: O=c1cc(N2CCOCC2)oc2c(-c3ccc4c(c3)OCCO4)csc12; assay: fraction of edited reads among all mapped reads; higher = more Cas9 editing
Mercaptopurine (6-MP) = compound: S=c1[nH]cnc2nc[nH]c12 [Mercaptopurine (6-MP)]; assay: as above
[2] = compound: S=c1nc[nH]c2nc[nH]c12 [6-Mercaptopurine (6-MP) Monohydrate]; assay: as above
[3] = compound: CC(=O)O/N=C1\C(=O)N(Cc2cc(Cl)ccc2Cl)c2ccc(Cl)cc21; assay: fraction of microhomology deletions among edited reads; higher = more MH deletions
[4] = compound: CC(C)(C#N)c1ccc(N2C(=O)OCc3cnc4ccc(-c5cnc6ccccc6c5)cc4c32)cc1; assay: as above
[5] = compound: CCCCOc1c(C(=O)c2c(F)cc(C)cc2F)c[nH]c2nncc1-2; assay: as above
[6] = compound: CCN1CCN(CC(=O)Nc2ccc(-c3cccc4c(=O)cc(N5CCOCC5)oc34)c3sc4ccccc4c23)CC1; assay: as above
[7] = compound: CCc1c2c(nc3ccc(OC(=O)N4CCC(N5CCCCC5)CC4)cc13)-c1cc3c(c(=O)n1C2)COC(=O)[C@]3(O)CC [Irinotecan HCl Trihydrate]; assay: as above
[8] = compound: CCn1c(=O)c(-c2ccc(Cl)cc2Cl)cc2cnc(Nc3ccc(N4CCNCC4)c(F)c3)nc21; assay: as above
[9] = compound: CNc1ccc([N+](=O)[O-])c(Nc2ccc3[nH]ncc3c2)n1; assay: as above

Target	fraction of edited reads among all mapped reads [1]	fraction of edited reads among all mapped reads (Mercaptopurine (6-MP))	fraction of edited reads among all mapped reads [2]	fraction of microhomology deletions among edited reads [3]	fraction of microhomology deletions among edited reads [4]	fraction of microhomology deletions among edited reads [5]	fraction of microhomology deletions among edited reads [6]	fraction of microhomology deletions among edited reads [7]	fraction of microhomology deletions among edited reads [8]	fraction of microhomology deletions among edited reads [9]
25.0 (DMSO control at this site: 1-bp insertion 0.017, MH deletion 0.774, edited 0.143) GGGCCTGAATGGTGTGGACATCTACTCGCTGGTGAGCTGGTGACTGAAAACATTCAGTGGC	0.105	0.193	0.126	0.806	0.772	0.766	0.787	0.759	0.783	0.778
15.0 GCGCCTCCAATGACCCAGTGGGATCCTACTCCATAATGGGATCCTGGGGATTCCTCGCTCC	–	–	0.132	0.354	0.378	–	–	–	–	–
33.0 (DMSO control at this site: 1-bp insertion 0.008, MH deletion 0.771, edited 0.112) CATTAAGAGCAGCTGCCGGCCCCCAAGTGGACAGAGCTGGCCCTGCTGATTCAACAGTGCA	0.0578	0.144	0.0975	0.714	0.71	0.717	0.76	0.741	0.716	0.727
45.0 (DMSO control at this site: 1-bp insertion 0.017, MH deletion 0.666, edited 0.101) TTACACAGCATGAACTGCTAGGTGATGATGTCAGATTCGGTTTTACTAACTTCTCCAAAAA	0.0613	0.128	0.092	0.623	0.655	0.62	0.654	0.631	0.655	0.622
44.0 (DMSO control at this site: 1-bp insertion 0.181, MH deletion 0.512, edited 0.123) ACACATACCTTCTTCGAGGCAGCCAGCATGATGAGACAGGTCTCCCACAAACACATCGTGT	0.091	0.173	0.13	0.553	0.526	0.528	0.637	0.469	0.547	0.506
42.0 (DMSO control at this site: 1-bp insertion 0.145, MH deletion 0.655, edited 0.132) GGGCTAAACCTATGAGCACAGTAGAACTAAGGGTGGGTGGTGTAGCTAAAGAACTTGACCA	0.0994	0.171	0.109	0.699	0.678	0.696	0.734	0.672	0.706	0.633
17.0 (DMSO control at this site: 1-bp insertion 0.112, MH deletion 0.348, edited 0.058) CCATAGCGCGATAAATATGACGGCTCATCCTGTATGACGGCTCATCCTGTATCAACTGTCC	0.037	0.0873	0.069	0.396	0.391	0.416	0.509	0.411	0.358	0.402
27.0 CCAGAATTAGAACATATCATCTGGACCCTTTTCCATCTGGACCCTTTTCCAGCACACCCTG	0.0389	0.0718	0.0546	0.162	0.195	0.138	–	0.0693	–	0.225
2.0 (DMSO control at this site: 1-bp insertion 0.364, MH deletion 0.356, edited 0.125) GGTGCCCCCGAGACCTACGCGAACCGAAATCGATGTCCGGTGCGCAAGCAGGGCTGGCGTC	0.0694	0.166	0.112	0.422	0.343	0.375	0.513	0.414	0.384	0.345
31.0 (DMSO control at this site: 1-bp insertion 0.315, MH deletion 0.329, edited 0.026) ACCTCCACAGGCTGGGTGGCCCGGAGGCTGGGCGGCCCGGAGGCTGGGCTGGGCGAGTATC	0.0134	0.0491	0.0301	0.32	0.349	0.458	0.276	0.519	0.5	0.405
39.0 (DMSO control at this site: 1-bp insertion 0.328, MH deletion 0.371, edited 0.204) CTGCACAGTCACTTAGGATAGGAGAAGATGATGTATAGGGTTTAGTGGGAGATGTTGCAAG	0.121	0.243	0.167	0.412	0.405	0.358	0.539	0.384	0.367	0.332
47.0 (DMSO control at this site: 1-bp insertion 0.095, MH deletion 0.585, edited 0.118) GAGTGGTCCCGAGCCAGGAACTGTGTGTGTTGCAGGGGGGCAGTAACTCCCCAACTCCCTC	0.0673	0.143	0.101	0.564	0.539	0.518	0.62	0.473	0.597	0.542
19.0 (DMSO control at this site: 1-bp insertion 0.121, MH deletion 0.101, edited 0.057) TCTGCAGGGGTCGGAACCCGGGGGCTAGGGCTATCCCGGGGGCTAGGGCTATTAGCGAACC	0.0353	0.0901	0.0729	0.203	0.175	0.215	0.187	0.222	0.147	0.197
30.0 (DMSO control at this site: 1-bp insertion 0.074, MH deletion 0.67, edited 0.142) GAGCTGGCATGAGTATTTGTGCCACATGGCTCCCACATGGCTCCACATGCAAGTTTGAAAC	0.0819	0.165	0.115	0.699	0.725	0.723	0.761	0.727	0.708	0.699
4.0 (DMSO control at this site: 1-bp insertion 0.146, MH deletion 0.523, edited 0.125) ACGCCTTAGTGCACGAGTGACGGGATAATGTGGTCTCAGGTAATTGATAGGCTTCCAACTT	0.0874	0.174	0.122	0.582	0.526	0.507	0.635	0.564	0.591	0.527
35.0 (DMSO control at this site: 1-bp insertion 0.01, MH deletion 0.72, edited 0.098) CCACTTTTAGAGAGGGTGAAAATCATCAGTTATCATCAGGGCAACAAATTGCTTTCTCCTA	0.0645	0.127	0.0862	0.754	0.761	0.781	0.788	0.732	0.729	0.732
32.0 (DMSO control at this site: 1-bp insertion 0.03, MH deletion 0.85, edited 0.898) AGAAGTCCAGGATCAGGGGGACTGGGGTCGGGAGGGTGGGGCAGGAAGGAAGCCAGAATCA	0.84	0.906	0.874	0.93	0.904	0.914	0.912	0.901	0.905	0.895
28.0 (DMSO control at this site: 1-bp insertion 0.035, MH deletion 0.77, edited 0.142) TGGTTCTTCCTTTGTAGAGAGTGTTCATCTGGGAATCTGGGACTTGGATGAGACAATCATT	0.0926	0.18	0.117	0.789	0.793	0.767	0.818	0.763	0.774	0.774
34.0 (DMSO control at this site: 1-bp insertion 0.184, MH deletion 0.385, edited 0.103) ATTATAGGACCCTGAGGGAGCAGAGATGTGGGAATGGGGGCCGAGCCAATTGTGATGTAAG	0.0512	0.114	0.0949	0.51	0.538	0.496	0.585	0.527	0.53	0.524
7.0 (DMSO control at this site: 1-bp insertion 0.128, MH deletion 0.374, edited 0.098) TACTCAACCGAGACCTACGCGAACCGAAATCGTATGCCGGTGCGCAAGCAGGGCTGGCGTC	0.067	–	0.0891	0.489	0.456	0.404	0.477	0.484	0.417	0.442
38.0 (DMSO control at this site: 1-bp insertion 0.063, MH deletion 0.487, edited 0.17) GGGCTGGGTGCTAAAATGAGGAGCTCCAAGAAGACTGAGGTGAACCTGGAGGCCCCTGAGC	0.0925	0.193	0.157	0.497	0.485	0.505	0.546	0.488	0.513	0.501
43.0 (DMSO control at this site: 1-bp insertion 0.134, MH deletion 0.714, edited 0.104) AGTTTAACTTACTCCGGCCAAAAAAGAACTGCACCTCTGGAGCGGGTTAGTGGTGGTGGTA	0.0695	0.165	0.114	0.72	0.687	0.69	0.711	0.676	0.77	0.703
40.0 (DMSO control at this site: 1-bp insertion 0.072, MH deletion 0.192, edited 0.189) GCGAATCAACTGTTCAACAACAGCAGCAGCCACCTGGAGGACTACAGTGGCCTGTCCGTGT	0.107	0.24	0.175	0.2	0.177	0.179	0.26	0.196	0.21	0.184
